# Measurements reported in article PMC7862700, “An all-to-all approach to the identification of sequence-specific readers for epigenetic DNA modifications on cytosine”.
# Key:
# Assay in all cases: DAPPL (digital affinity profiling via proximity ligation, sequencing); 10 mM Tris-HCl pH 7.5, 50 mM NaCl, 1 mM DTT, 4% glycerol, room temperature, 30 min; GST-TFs on glutathione beads, 16-mer random dsDNA library, 0.1% formaldehyde crosslink after washing; high values mean tight binding
# Settings in all cases: protein: recombinant; tags: N-terminal GST; dsDNA, one strand shown
# FLI1 = molecular target: T1, FLI1 (Homo sapiens, UniProt Q01543 1-452)
# T1 sequence: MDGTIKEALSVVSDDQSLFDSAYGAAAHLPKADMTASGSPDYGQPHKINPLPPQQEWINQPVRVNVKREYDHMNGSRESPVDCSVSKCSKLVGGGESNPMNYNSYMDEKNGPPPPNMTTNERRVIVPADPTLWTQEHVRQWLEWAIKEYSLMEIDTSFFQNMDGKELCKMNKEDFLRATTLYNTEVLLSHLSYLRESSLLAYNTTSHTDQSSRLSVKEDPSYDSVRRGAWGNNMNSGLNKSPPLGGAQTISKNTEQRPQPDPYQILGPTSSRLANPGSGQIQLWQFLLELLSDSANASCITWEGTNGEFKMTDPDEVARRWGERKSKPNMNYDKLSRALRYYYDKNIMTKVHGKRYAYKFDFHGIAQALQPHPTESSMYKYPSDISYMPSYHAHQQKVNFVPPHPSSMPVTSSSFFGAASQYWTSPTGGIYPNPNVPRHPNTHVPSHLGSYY
# In short: (§1)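 Binding signal is each hexamer's read frequency for a factor divided by its frequency in the tag-only sample. The factors were GST-fused human transcription factors from yeast, captured on glutathione beads, DNA-barcoded and pooled with that sample. Pools were incubated with 200 nmole of a random double-stranded 16-mer DNA library in Tris/NaCl/DTT/glycerol buffer at room temperature for 30 min, then washed, crosslinked with 0.1% formaldehyde, proximity-ligated with BsaI/T4 ligase (1 h, 37 °C), PCR-amplified and sequenced on an Illumina NextSeq500.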
# ELK1 = molecular target: T2, ELK1 (Homo sapiens, UniProt P19419 1-428)
# T2 sequence: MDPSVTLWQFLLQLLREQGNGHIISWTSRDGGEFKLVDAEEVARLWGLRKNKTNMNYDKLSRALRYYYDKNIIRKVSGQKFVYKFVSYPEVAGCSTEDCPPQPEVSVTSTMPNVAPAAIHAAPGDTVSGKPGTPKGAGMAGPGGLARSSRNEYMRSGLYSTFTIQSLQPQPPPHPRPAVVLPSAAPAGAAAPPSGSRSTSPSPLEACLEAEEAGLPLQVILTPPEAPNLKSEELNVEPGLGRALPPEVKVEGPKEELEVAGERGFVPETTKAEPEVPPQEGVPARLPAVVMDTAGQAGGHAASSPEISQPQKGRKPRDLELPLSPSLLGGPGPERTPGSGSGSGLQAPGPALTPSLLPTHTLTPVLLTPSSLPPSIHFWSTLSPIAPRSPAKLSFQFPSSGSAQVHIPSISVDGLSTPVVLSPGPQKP
# In short: as §1
# GABPA = molecular target: T3, GABPA (Homo sapiens, UniProt Q06546 1-454)
# T3 sequence: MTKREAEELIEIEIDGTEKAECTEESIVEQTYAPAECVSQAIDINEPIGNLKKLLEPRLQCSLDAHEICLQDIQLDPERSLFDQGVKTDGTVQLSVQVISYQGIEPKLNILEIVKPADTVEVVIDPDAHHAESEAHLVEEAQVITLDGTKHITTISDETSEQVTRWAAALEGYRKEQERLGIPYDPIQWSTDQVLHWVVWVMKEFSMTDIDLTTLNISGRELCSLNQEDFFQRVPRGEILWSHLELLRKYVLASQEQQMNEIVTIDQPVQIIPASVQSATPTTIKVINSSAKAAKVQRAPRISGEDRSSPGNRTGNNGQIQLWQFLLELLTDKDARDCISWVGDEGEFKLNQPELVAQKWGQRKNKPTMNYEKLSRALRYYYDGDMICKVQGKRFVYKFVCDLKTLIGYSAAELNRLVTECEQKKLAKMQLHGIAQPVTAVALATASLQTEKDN
# In short: as §1
# ERG = molecular target: T4, ERG (Homo sapiens, UniProt P11308 1-479)
# T4 sequence: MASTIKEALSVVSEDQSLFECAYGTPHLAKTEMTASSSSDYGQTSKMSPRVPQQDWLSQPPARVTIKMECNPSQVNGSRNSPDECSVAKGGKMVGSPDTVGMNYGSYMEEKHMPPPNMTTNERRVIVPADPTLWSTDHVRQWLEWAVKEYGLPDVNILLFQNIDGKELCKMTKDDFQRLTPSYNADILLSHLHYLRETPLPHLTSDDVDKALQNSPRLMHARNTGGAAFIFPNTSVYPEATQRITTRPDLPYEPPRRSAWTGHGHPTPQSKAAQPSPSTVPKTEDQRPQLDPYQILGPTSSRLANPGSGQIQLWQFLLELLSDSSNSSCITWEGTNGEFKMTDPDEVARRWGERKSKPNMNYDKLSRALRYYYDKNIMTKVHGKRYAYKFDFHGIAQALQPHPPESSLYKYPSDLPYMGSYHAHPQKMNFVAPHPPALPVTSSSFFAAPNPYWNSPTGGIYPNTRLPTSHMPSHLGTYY
# In short: as §1
# ELF1 = ELF1 (Homo sapiens, UniProt P32519 1-619)
# Chain of ELF1 (P32519 whole entry): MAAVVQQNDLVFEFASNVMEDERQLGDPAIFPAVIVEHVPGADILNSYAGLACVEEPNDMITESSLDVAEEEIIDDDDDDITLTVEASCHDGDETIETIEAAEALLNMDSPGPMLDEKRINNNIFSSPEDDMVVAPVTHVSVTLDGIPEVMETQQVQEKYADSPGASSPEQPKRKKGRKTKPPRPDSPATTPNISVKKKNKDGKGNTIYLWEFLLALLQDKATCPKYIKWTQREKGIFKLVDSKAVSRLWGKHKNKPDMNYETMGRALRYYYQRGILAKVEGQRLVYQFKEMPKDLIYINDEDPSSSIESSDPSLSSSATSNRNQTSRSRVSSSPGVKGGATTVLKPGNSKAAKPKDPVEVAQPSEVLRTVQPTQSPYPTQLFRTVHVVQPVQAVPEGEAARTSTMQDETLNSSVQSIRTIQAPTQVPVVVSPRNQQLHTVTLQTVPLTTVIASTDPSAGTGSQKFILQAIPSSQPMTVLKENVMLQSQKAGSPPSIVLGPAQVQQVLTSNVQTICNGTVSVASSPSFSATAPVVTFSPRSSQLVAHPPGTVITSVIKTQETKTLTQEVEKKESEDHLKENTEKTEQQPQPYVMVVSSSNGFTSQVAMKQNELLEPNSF
# In short: as §1
# EHF = molecular target: T5, EHF (Homo sapiens, UniProt Q9NZC4 1-300)
# T5 sequence: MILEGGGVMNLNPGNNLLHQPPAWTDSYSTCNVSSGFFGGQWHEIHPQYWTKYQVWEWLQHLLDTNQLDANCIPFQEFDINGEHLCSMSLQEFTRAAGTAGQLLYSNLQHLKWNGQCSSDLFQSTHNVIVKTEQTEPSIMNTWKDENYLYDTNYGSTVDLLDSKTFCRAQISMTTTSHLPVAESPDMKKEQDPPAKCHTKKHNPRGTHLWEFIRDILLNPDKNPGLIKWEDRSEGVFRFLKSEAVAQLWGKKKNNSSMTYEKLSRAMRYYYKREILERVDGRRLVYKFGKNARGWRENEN
# In short: as §1
# SPI1 = SPI1 (Homo sapiens, UniProt P17947 1-270)
# In short: as §1
# SPIB = SPIB (Homo sapiens, UniProt Q01892 1-262)
# Chain of SPIB (Q01892 whole entry): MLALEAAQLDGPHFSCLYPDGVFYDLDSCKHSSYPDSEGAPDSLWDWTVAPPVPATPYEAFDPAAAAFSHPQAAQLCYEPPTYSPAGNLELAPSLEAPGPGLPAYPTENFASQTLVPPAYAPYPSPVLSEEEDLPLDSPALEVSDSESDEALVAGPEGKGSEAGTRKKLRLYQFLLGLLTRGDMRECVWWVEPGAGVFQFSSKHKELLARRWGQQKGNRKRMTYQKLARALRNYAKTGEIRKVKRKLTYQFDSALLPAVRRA
# In short: as §1
# ELK3 = molecular target: T6, ELK3 (Homo sapiens, UniProt P41970 1-407)
# T6 sequence: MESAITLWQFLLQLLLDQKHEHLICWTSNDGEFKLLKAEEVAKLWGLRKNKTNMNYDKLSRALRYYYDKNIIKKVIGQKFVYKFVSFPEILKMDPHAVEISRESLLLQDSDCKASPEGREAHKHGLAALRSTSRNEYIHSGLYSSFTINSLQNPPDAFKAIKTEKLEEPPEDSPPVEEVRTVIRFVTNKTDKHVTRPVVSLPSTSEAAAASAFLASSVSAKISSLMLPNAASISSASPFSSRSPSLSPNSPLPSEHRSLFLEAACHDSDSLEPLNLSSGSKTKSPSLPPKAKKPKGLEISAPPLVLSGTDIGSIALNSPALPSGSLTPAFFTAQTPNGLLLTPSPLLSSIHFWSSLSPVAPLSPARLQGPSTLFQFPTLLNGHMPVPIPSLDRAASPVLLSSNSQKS
# In short: as §1
Sequence,binding signal (FLI1),binding signal (ELK1),binding signal (GABPA),binding signal (ERG),binding signal (ELF1),binding signal (EHF),binding signal (SPI1),binding signal (SPIB),binding signal (ELK3)
ATCACC,"1.17 fold enrichment (6-mer frequency, TF over GST control)","1.18 fold enrichment (6-mer frequency, TF over GST control)","1.13 fold enrichment (6-mer frequency, TF over GST control)","1.14 fold enrichment (6-mer frequency, TF over GST control)","1.19 fold enrichment (6-mer frequency, TF over GST control)","1.1 fold enrichment (6-mer frequency, TF over GST control)","1.11 fold enrichment (6-mer frequency, TF over GST control)","1.03 fold enrichment (6-mer frequency, TF over GST control)","1.27 fold enrichment (6-mer frequency, TF over GST control)"
TTGACT,"1.19 fold enrichment (6-mer frequency, TF over GST control)","1.19 fold enrichment (6-mer frequency, TF over GST control)","1.15 fold enrichment (6-mer frequency, TF over GST control)","1.18 fold enrichment (6-mer frequency, TF over GST control)","1.15 fold enrichment (6-mer frequency, TF over GST control)","1.06 fold enrichment (6-mer frequency, TF over GST control)","1.19 fold enrichment (6-mer frequency, TF over GST control)","1.18 fold enrichment (6-mer frequency, TF over GST control)","1.03 fold enrichment (6-mer frequency, TF over GST control)"
CAATAA,"1.12 fold enrichment (6-mer frequency, TF over GST control)","1.07 fold enrichment (6-mer frequency, TF over GST control)","1.25 fold enrichment (6-mer frequency, TF over GST control)","1.13 fold enrichment (6-mer frequency, TF over GST control)","1.13 fold enrichment (6-mer frequency, TF over GST control)","1.15 fold enrichment (6-mer frequency, TF over GST control)","1.14 fold enrichment (6-mer frequency, TF over GST control)","1.11 fold enrichment (6-mer frequency, TF over GST control)","1.2 fold enrichment (6-mer frequency, TF over GST control)"
AATGCA,"1.25 fold enrichment (6-mer frequency, TF over GST control)","1.28 fold enrichment (6-mer frequency, TF over GST control)","1.28 fold enrichment (6-mer frequency, TF over GST control)","1.29 fold enrichment (6-mer frequency, TF over GST control)","1.27 fold enrichment (6-mer frequency, TF over GST control)","1.25 fold enrichment (6-mer frequency, TF over GST control)","1.21 fold enrichment (6-mer frequency, TF over GST control)","1.34 fold enrichment (6-mer frequency, TF over GST control)","1.3 fold enrichment (6-mer frequency, TF over GST control)"
